For 17 molecules, Potency and max response results are on record in PubChem BioAssay (Tox21).

The nature of assay [1]: qHTS RealTime-Glo MT Cell Viability Assay in HEK293 cells - 16 hour (AID 1224872). Further: top concentration of the series differs between compounds; nearly all actives have a fitted effect of over 50% in size. In outline:
(§1)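 Viability tracked continuously by luminescence as live cells reduce a prosubstrate for NanoLuc; HEK293 cells preincubated 5 h, compound-treated at 37 C, and read at 0, 8, 16, 24, 32 and 40 h.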
A general note: In qHTS, concentration-response curves come from the screen itself.

A short description of assay [2]: qHTS RealTime-Glo MT Cell Viability Assay in HEK293 cells - 40 hour (AID 1224874). Further: nearly all actives have a fitted effect of over 50% in size. Further: potency means the concentration at half of the fitted maximal effect. As to conditions: RealTime-Glo luminescence; max response: active compounds read low. Put shortly: (§2)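 Real-time viability in HEK293: signal arises when living cells convert a prosubstrate for NanoLuc in the medium, so luminescence tracks viable cell number. Compound (23 nL, DMSO) added 5 h post-seeding; kinetic reads at 0–40 h, 37 C.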

A short description of assay [3]: A CellTox Green Cytotoxicity Assay to monitor cytotoxicity in HEK293 cells - 24 hour (AID 1224875). Further: nearly all actives have a fitted effect of over 45% in size. Further: potency means the concentration at half of the fitted maximal effect. Put shortly: (§3)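 Cells (HEK293, 600/well) and dye reagent are dispensed together. After 5 h at 37 C, 23 nL compound is pinned in. Plates stay at 37 C for 40 h with fluorescence read at 0h, 8h, 16h, 24h, 32h and 40h.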
The nature of assay [4]: A CellTox Green Cytotoxicity Assay to monitor cytotoxicity in HepG2 cells - 16 hour (AID 1224876). Further: nearly all actives have a fitted effect of over 45% in size. Further: potency means the concentration at half of the fitted maximal effect. In outline:
(§4)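 Cells and non-lytic dye reagent are dispensed together (600 HepG2 cells/well) and incubated 5 h before DMSO compound transfer. Kinetic fluorescence is then recorded in the same wells during 40 h at 37 C.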

The nature of assay [5]: A CellTox Green Cytotoxicity Assay to monitor cytotoxicity in HEK293 cells - 32 hour (AID 1224881). Further: nearly all actives have a fitted effect of over 40% in size. Further: potency means the concentration at half of the fitted maximal effect. Put shortly:
as §3

Assay [6] is described as follows: A CellTox Green Cytotoxicity Assay to monitor cytotoxicity in HepG2 cells - 0 hour (AID 1224882). Further: nearly all actives have a fitted effect of over 35% in size. Further: potency means the concentration at half of the fitted maximal effect. Put shortly: as §4
Assay [7] can be described thus: A CellTox Green Cytotoxicity Assay to monitor cytotoxicity in HEK293 cells - 8 hour (AID 1224884). Further: nearly all actives have a fitted effect of over 35% in size. Further: potency means the concentration at half of the fitted maximal effect. Put shortly: as §3
The nature of assay [8]: qHTS RealTime-Glo MT Cell Viability Assay in HEK293 cells - 24 hour (AID 1224886). Further: nearly all actives have a fitted effect of over 50% in size. Further: potency means the concentration at half of the fitted maximal effect. In outline: as §1
The nature of assay [9]: qHTS RealTime-Glo MT Cell Viability Assay in HEK293 cells - 8 hour (AID 1224887). Further: nearly all actives have a fitted effect of over 50% in size. Further: potency means the concentration at half of the fitted maximal effect. Put shortly:
as §2

Assay [10] is described as follows: A CellTox Green Cytotoxicity Assay to monitor cytotoxicity in HEK293 cells - 16 hour (AID 1224888). Further: nearly all actives have a fitted effect of over 35% in size. Further: potency means the concentration at half of the fitted maximal effect. In outline:
as §3

Assay [11] is described as follows: qHTS RealTime-Glo MT Cell Viability Assay in HepG2 cells - 0 hour (AID 1224889). Further: nearly all actives have a fitted effect of over 50% in size. Further: potency means the concentration at half of the fitted maximal effect. Put shortly:
(§5)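 Viability was tracked continuously by NanoLuc luminescence from prosubstrate reduced by living HepG2 cells, at successive time points over 40 h of compound exposure. Cells with reagent were preincubated 5 h at 37 °C before compound addition.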

Assay [12] can be described thus: A CellTox Green Cytotoxicity Assay to monitor cytotoxicity in HepG2 cells - 8 hour (AID 1224890). Further: nearly all actives have a fitted effect of over 45% in size. Further: potency means the concentration at half of the fitted maximal effect. In outline: as §4
A short description of assay [13]: qHTS RealTime-Glo MT Cell Viability Assay in HepG2 cells - 32 hour (AID 1224877). Further: nearly all actives have a fitted effect of over 55% in size. Put shortly:
as §5

Assay [14] is described as follows: A CellTox Green Cytotoxicity Assay to monitor cytotoxicity in HepG2 cells - 24 hour (AID 1224878). Further: nearly all actives have a fitted effect of over 45% in size. Further: potency means the concentration at half of the fitted maximal effect. Put shortly: as §4
Assay [15] can be described thus: A CellTox Green Cytotoxicity Assay to monitor cytotoxicity in HepG2 cells - 40 hour (AID 1224879). Further: nearly all actives have a fitted effect of over 40% in size. Further: potency means the concentration at half of the fitted maximal effect. In outline: as §4
Assay [16] is described as follows: qHTS RealTime-Glo MT Cell Viability Assay in HEK293 cells - 0 hour (AID 1224880). Put shortly:
as §2

Assay [17] can be described thus: qHTS RealTime-Glo MT Cell Viability Assay in HepG2 cells - 16 hour (AID 1224885). Further: nearly all actives have a fitted effect of over 50% in size. Put shortly:
as §5

Assay [18] can be described thus: qHTS RealTime-Glo MT Cell Viability Assay in HepG2 cells - 8 hour (AID 1224873). Further: nearly all actives have a fitted effect of over 55% in size. In outline: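 Real-time viability: cells seeded at 600 per well together with NanoLuc and cell-permeant prosubstrate, compounds added after 5 h incubation. Luminescence tracked at 0, 8, 16, 24, 32 and 40 h of exposure.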
The nature of assay [19]: A CellTox Green Cytotoxicity Assay to monitor cytotoxicity in HepG2 cells - 32 hour (AID 1224883). Further: nearly all actives have a fitted effect of over 50% in size. Further: potency means the concentration at half of the fitted maximal effect. Put shortly:
as §4

Each structure is given as a SMILES string. Values without a mark were called inactive. Inconclusive results are not listed. Calls of active or inactive are those of the source. The call rests on the fitted dose curve; in most records, active means well fitted curve in the direction sought with a large enough effect in the repeat runs; inconclusive means weak or mixed curves; inactive means no such curve, though single readings can be large; an effect the other way counts as inactive or inconclusive.
On the % scale 0 is the no-effect control and ±100 the full control effect.

Consider `O=C(Nc1ccc(S(=O)(=O)N2CCOCC2)cc1)c1cc(Cl)ccc1NS(=O)(=O)c1ccc(Cl)s1`, for which the Potency result in assay [1], in [8] and in [9] was “inactive” each time. Also, the max response in assay [2] is -14.7%. The Potency is 23.9 µM (active) in assay [3]; 26.8 µM (active) in assay [4]; 23.9 µM (active) in [5]; 21.3 µM (active) in assay [6]; 23.9 µM (active) in assay [7]; 23.9 µM (active) in assay [10]. For the same molecule, the Potency was 9.52 µM (active) in assay [11] and 26.8 µM (active) in [12].
As for `C[C@H]1C[C@H]2[C@@H]3CCC4=CC(=O)C=C[C@]4(C)[C@@]3(Cl)[C@@H](O)C[C@]2(C)[C@@]1(O)C(=O)CO`, in [2], the max response was -22.6%. Further, the Potency result in assay [3], in assay [4], in assay [13], in assay [14], in [15] and in assay [16] was “inactive” in each case. The Potency entry in [5], in assay [6], in assay [7], in assay [17], in assay [8] and in assay [9] was “inactive” throughout. The Potency entry in assay [10], in assay [11] and in assay [12] was “inactive” each time.
Regarding `CC(=O)NO`, the Potency result in assay [18], in assay [3], in [4], in [13], in assay [14] and in assay [15] was “inactive” each time. For the same molecule, the Potency entry in [16], in assay [5], in assay [6], in assay [19], in assay [7] and in [17] was “inactive” throughout. In addition, the Potency result in [8], in assay [10], in [11] and in [12] was “inactive” throughout. Also, the max response in assay [2] is 2.23%.
Turning to `Cc1cccc(C)c1OCC(=O)N[C@@H](Cc1ccccc1)[C@@H](O)C[C@H](Cc1ccccc1)NC(=O)[C@H](C(C)C)N1CCCNC1=O`, the Potency entry in assay [18], in assay [4], in assay [13], in assay [14], in assay [15] and in [16] was “inactive” throughout. Further, the Potency result in assay [19], in assay [7], in assay [17], in assay [10], in assay [11] and in assay [12] was “inactive” each time. Further, the Potency in [2] and in assay [8] was 23.9 µM (active) in each case.
Consider `CCOc1ccc(N)c([N+](=O)[O-])c1`, for which the Potency result in [18], in assay [3], in assay [4], in [13], in assay [14] and in assay [15] was “inactive” in each case. In addition, the Potency result in [5], in [6], in [19], in assay [7], in assay [17] and in [10] was “inactive” in each case. In addition, the Potency result in [11] and in [12] was “inactive” each time.
In the case of `O=C1[C@H]2CCCC[C@H]2C(=O)N1CCCCN1CCN(c2nsc3ccccc23)CC1`, the Potency entry in assay [18], in assay [3], in assay [4], in assay [13], in assay [14] and in [15] was “inactive” throughout. The Potency result in [16], in assay [5], in assay [6], in assay [7], in assay [17] and in assay [10] was “inactive” each time. Also, in assay [11], the Potency result was “inactive”.
As for `CCOC(=O)COC(=O)c1cc(Oc2ccc(C(F)(F)F)cc2Cl)ccc1[N+](=O)[O-]`, the Potency result in assay [3], in assay [4], in assay [13], in assay [14], in assay [15] and in [16] was “inactive” each time. In addition, the Potency result in [6], in assay [19], in assay [7], in assay [17], in assay [10] and in [11] was “inactive” in each case. Also, in assay [12], the Potency result was “inactive”. Moreover, the Potency in assay [9] is 49 µM (active).
For `O=[N+]([O-])c1cccc(S(=O)(=O)O)c1`, the Potency result in assay [18], in [3], in [4], in assay [13], in assay [14] and in assay [15] was “inactive” throughout. Besides, the Potency result in assay [16], in [5], in assay [19], in assay [7], in [17] and in assay [10] was “inactive” in each case. The Potency result in [11] and in [12] was “inactive” in each case. Also, the Potency in [2] is 17.6 µM (active); in [8], 22.2 µM (active).
Consider `OCc1cc(C(O)CNCCCCCCOCCCCc2ccccc2)ccc1O` (stereo unspecified), for which the Potency entry in [18], in assay [16], in assay [6], in assay [7], in assay [10] and in assay [11] was “inactive” in each case. In addition, the Potency entry in [12] is “inactive”. Also, the Potency in assay [2] is 23.9 µM (active); in assay [4] it was 23.9 µM (active); in assay [14], 23.9 µM (active); in assay [15], 23.9 µM (active); in [19] it was 23.9 µM (active); in assay [8] it was 19 µM (active).
With `C=CC(=O)OCCOCCOC(=O)C=C`, the Potency result in [4], in [16], in [7], in assay [9], in [10] and in assay [11] was “inactive” throughout. Also, the Potency was 49.2 µM (active) in [15], 49.2 µM (active) in assay [19] and 31 µM (active) in [8].
For the molecule `Nc1ccc(N)c2c1C(=O)c1ccccc1C2=O`, the Potency result in assay [3], in [4], in assay [13], in assay [14], in assay [15] and in assay [16] was “inactive” throughout. Besides, the Potency result in assay [5], in assay [7], in assay [17], in assay [10], in assay [11] and in assay [12] was “inactive” each time.
On to `Cc1cc(C(=O)O)ccc1[N+](=O)[O-]`, for which the Potency entry in assay [18], in assay [3], in assay [4], in assay [13], in assay [14] and in assay [15] was “inactive” in each case. Moreover, the Potency result in assay [16], in assay [5], in assay [7], in assay [17], in assay [8] and in assay [9] was “inactive” in each case. The Potency result in [10], in [11] and in [12] was “inactive” throughout. Moreover, in assay [2], the max response is 9.13%.
Turning to `Cc1cccc(Nc2ccccc2)c1`, the Potency was 38.9 µM (active) in assay [3]; 43.6 µM (active) in [4]; 38.9 µM (active) in [14]; 38.9 µM (active) in [15]; 34.7 µM (active) in [5]; 38.9 µM (active) in assay [19]. For the same molecule, in assay [12], the Potency was 49 µM (active). Also, the Potency result in assay [13], in assay [16], in assay [6], in assay [7], in assay [17] and in [8] was “inactive” each time. For the same molecule, the Potency result in assay [10] and in [11] was “inactive” each time.
In the case of `CNCCCCOc1ccccc1Cc1ccccc1`, the Potency result in assay [18], in assay [16], in assay [7] and in assay [11] was “inactive” throughout. The Potency was 23.9 µM (active) in [2]; 23.9 µM (active) in assay [4]; 23.9 µM (active) in [14]; 23.9 µM (active) in assay [15]; 21.3 µM (active) in [8]; 21.3 µM (active) in assay [12].
For the molecule `Cc1cccc(C)c1NC(=O)CN(CC(=O)O)CC(=O)O`, the Potency result in assay [18], in assay [3], in assay [4], in assay [13], in assay [14] and in [15] was “inactive” each time. Also, the Potency result in assay [16], in assay [5], in assay [6], in assay [19], in assay [7] and in [17] was “inactive” each time. For the same molecule, the Potency result in assay [8], in assay [9], in assay [10], in assay [11] and in [12] was “inactive” each time. In addition, the max response in assay [2] was 5.56%.
On to `CCCOC(C(=O)OC1CCN(C)CC1)(c1ccccc1)c1ccccc1`, for which the Potency result in [18], in [13], in [16], in assay [6], in [7] and in assay [17] was “inactive” throughout. For the same molecule, the Potency result in [9] and in assay [12] was “inactive” throughout. For the same molecule, the Potency was 19 µM (active) in [4], 23.9 µM (active) in assay [14], 23.9 µM (active) in assay [15] and 21.3 µM (active) in assay [19].
On to `CC(C)(C)Cl`, for which the Potency result in [18], in [3], in assay [4], in assay [13], in [14] and in assay [15] was “inactive” throughout. The Potency entry in [16], in assay [5], in assay [7], in [17], in [8] and in [9] was “inactive” in each case. Further, the Potency entry in assay [10] and in assay [11] was “inactive” each time. Further, the max response in assay [2] is 1.73%.
